# Most compounds without a hit are left out; they make up all but 7.8% or so of the library.
# MARV entry inh: qHTS for inhibitors of binding or entry into cells for Marburg Virus | Potency, µM (top dose mostly 37.8 µM), without a hit: at the highest dose activity change, negative = inhibition, usual class: inhibitors | Marburg virus pseudotyped entry inhibition, cell reporter | actives 1.8% (n = 300,000); calls by dose curve; tested in HEK293 cells; note: potency is the fitted concentration of half-maximal effect
# LASV entry inh: qHTS for Inhibitors of binding or entry into cells for Lassa Virus; Lassa virus pseudotype entry inhibition, cell reporter; Potency, µM (top dose mostly 37.9 µM), for inactives: top-dose activity change, negative = inhibition, usual class: inhibitors; actives 1.2% (n = 300,000); AID 540256, 2011; calls by dose curve; tested in HEK293 cells; note: potency is the fitted concentration of half-maximal effect; nearly all actives have a fitted effect of over 50% in size
# HCMV inh: qHTS Assay for inhibitors of the human cytomegalovirus (HCMV) | actives 4.5% (n = 410,000) | HFF cells, HCMV-luciferase reporter, 72 h; hits give low values | activity change, negative = inhibition, % at 57.5 µM; in the data active = activity change below about -60%; inconclusive = no clear call, values can overlap the other calls; inactive = above about -39%
#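 Two-dose cell screen: HFF monolayers treated with compounds and infected with luciferase-expressing HCMV at 1 PFU/cell, 72 h at 37C, then lysed for luciferase measurement.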
# HCV inhibitor: qHTS Assay for Inhibitors of Hepatitis C Virus (HCV). Huh7.5.1 HCVcc-Cre infection, luciferase reporter, 44 h. Potency, µM (series often up to 41.8 µM), for the others: at the top dose activity change, negative = inhibition, actives largely listed as inhibitors. actives 3.4% (n = 340,000). AID 651820, 2012; active = well fitted inhibition curve with a large enough effect; inconclusive = small, poorly fitted or top-dose-only effect, or another doubt; inactive = no such curve, though single readings can be large or run the other way; note: potency is the fitted concentration of half-maximal effect
#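 Reporter virus HCVcc-Cre (~0.5 moi) infects cells exposed to compound; seeding density 1,000 cells/well with 4 h settling beforehand. Luminescence, 15 sec read, taken 44 h post-infection following a 15 min RT substrate incubation.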
# Vaccinia mCherry: qHTS for Stage-Specific Inhibitors of Vaccinia Orthopoxvirus: mCherry Reporter Primary qHTS | actives 0.63% (n = 310,000) | Vaccinia virus mCherry reporter infection, fluorescence | Potency, µM (doses to about 36.5 µM), for inactives: at the highest dose activity change, negative = inhibition, most hits filed as inhibitors | AID 720579, 2013; calls by dose curve; tested in A549 cells; note: potency is the fitted concentration of half-maximal effect; nearly all actives have a fitted effect of over 35% in size
# Vaccinia Venus: qHTS for Stage-Specific Inhibitors of Vaccinia Orthopoxvirus: Venus Reporter Primary qHTS; Potency, µM (doses to about 36.5 µM), inactives show at the top dose activity change, negative = inhibition, usual class: inhibitors; Vaccinia virus Venus reporter expression, fluorescence; actives 0.46% (n = 330,000); calls by dose curve; tested in A549 cells; note: potency is the fitted concentration of half-maximal effect; nearly all actives have a fitted effect of over 30% in size
# Numbers without * were called inactive; i = inactive; ? = inconclusive; . = no result shown; [ ] = another dose, or the depositor's remark. % is set by controls: 0 for no effect and ±100 for the full control effect.
SMILES,MARV entry inh,LASV entry inh,HCMV inh,HCV inhibitor,Vaccinia mCherry,Vaccinia Venus
COc1ccccc1NC(=O)C(Sc1ccccc1)c1ccccc1 (stereo not given),-16.3%,?,33.5,-11.4%,-6.5%,-14.3%
CCOC(=O)C1=C(c2ccccc2)NC(=O)NC1c1ccc(O)c(Cl)c1 (stereo not given),.,.,-101.6*,0.4%,.,.
CCC(C)[C@H](N)c1nnc(SCc2ccc(Cl)c(Cl)c2)o1 (stereo not given in full),10.6%[46.1 µM],10.8%[46.1 µM],-10.6,.,-6.6%,6.6%
CC1=CC(C)(C)N(S(=O)(=O)c2ccc(C)cc2)c2ccc(C)cc21,?,-21.3%,-73.8*,25.5%,-24.6%,?
CC(C)(C)n1nnnc1C(c1cccnc1)N(Cc1ccccc1)Cc1cccs1 (stereo not given),?,?,-85.3*,?,-31.3%,-18.9%
CCN(CC)Cc1ccc(NC(=O)c2sc3cc(Cl)ccc3c2Cl)cc1,?,?,-103.8*,?,?,?
OC(c1ccc(F)cc1)c1nc(-c2ccccc2)cs1 (stereo not given),.,.,47.9,.,4.5%,-25.3%
Cc1ccc(S(=O)(=O)Nc2cc(C(C)C)c(O)cc2C)cc1,-12.1%,0.6%,?,-23.7%,.,.
CCOc1c(Cl)cc(CNc2ccc(S(N)(=O)=O)cc2)cc1OC,0.1%,?,?,4.4%,?,-28.9%
Cc1c(Cl)cccc1-n1c(SCC(=O)NCc2ccccc2)nc2n[nH]c(C)c2c1=N,.,-27.4%[46.1 µM],-60.8*,.,?,?
C[C@@H]1C=CCC(=O)N[C@@H](c2ccccc2)[C@H](C)C=CCC(=O)N[C@@H]1c1ccccc1,12.4%[14.2 µM],?,.,.,.,.
COc1ccc(/C=N/OCC(=O)Nc2cc(C)on2)cc1OC,0.9%,12.7%,-8.7,-10.2%,i,-7.9%
Cc1ccc2c(c1)N(CCC(=O)NCc1ccccc1Cl)C(=O)CO2,-2.2%[46.1 µM],2.3%[46.1 µM],-31.3,.,2.3%,-2.4%
Clc1ccc(CN2CCC(c3ccccc3)CC2)cc1,.,.,-103.2*,-3.1%,-7.8%,-17.4%
CCN(CC(=O)Nc1cc(Cl)ccc1C)C(=O)CCS(=O)(=O)c1ccc(Cl)cc1,?,-2.9%,20.2,?,11.2µM*,?
CCn1c(=O)cc(OCC(=O)N2CCN(c3ccc(OC)cc3)CC2)c2ccccc21,-20.4%[46.1 µM],?,-95.1*,.,-14.3%,-15.2%
NC(=O)c1ccc(NC(=O)COC(=O)C2(c3ccccc3F)CCCC2)cc1,.,.,91.4,-19.8%,.,.
O=[N+]([O-])c1ccc(NC2CCCC2)cc1,11.8%,19.1%,6.7,-9.4%,-1.5%,-17.8%
O=C(CNc1cccc(S(=O)(=O)N2CCCCC2)c1)Nc1ccc(C(F)(F)F)cc1,.,.,-79.0*,.,-22.9%,?
O=S(=O)(NCCSc1nnnn1-c1ccccc1)c1cccs1,?,2.3%,-81.5*,?,.,?
O=C(/C=C/c1ccc(F)cc1)c1ccccc1Br,-28.0%,?,-81.6*,?,?,28.2µM*
COc1cc([C@@H]2c3cc4c(cc3[C@@H](O)[C@H]3COC(=O)[C@H]23)OCO4)cc(OC)c1O[Si](C)(C)C(C)(C)C,.,.,?,-29.0%,-18.6%,?
CC1CCCCN1CCCNC(=O)c1ccc2c(=O)n(CCc3ccccc3)c(=O)[nH]c2c1 (stereo not given),?,?,43.8,3.98µM*,.,.
C[C@@H](c1ccccc1)N1C[C@H](COCc2ccccc2)Oc2cc(N3CC[C@H](N(C)C)C3)ccc2S1(=O)=O,.,.,-60.5*,.,13.0%,-10.1%
Cc1cc(-c2ccc(S(=O)(=O)Nc3ccc(Cl)cc3C)cc2)on1,.,-27.3%[46.1 µM],-77.7*,.,-24.3%,-26.0%
SMILES,MARV entry inh,LASV entry inh,HCMV inh,HCV inhibitor,Vaccinia mCherry,Vaccinia Venus
O=C(Nc1ccc2nc(-c3cccs3)c(-c3cccs3)nc2c1)NC1CC1,-22.2%,-22.4%,-37.9,25.1µM*,.,.
CCN(CC)S(=O)(=O)c1ccc2c(c1)nc(CN(C)C(=O)c1cccc(Cl)c1)n2C,.,-1.8%[46.1 µM],-4.3,.,-16.9%,-14.6%
Cc1nn(-c2ccccc2)c(C)c1/C=N/NC(=O)CSc1nnc(SCc2ccccc2Cl)s1,?,2.06µM*,-17.7,?,-13.4%,-18.2%
CCOc1ccc2c(c1)c(=O)c(C(=O)c1ccc(CC)cc1)cn2CC(=O)Nc1ccccc1C,0.1%[46.1 µM],-12.2%[46.1 µM],-13.7,.,-27.6%,?
CC(NC(=O)CSc1n[nH]c(-c2ccccc2Cl)n1)c1nc2ccccc2[nH]1 (stereo not given),.,6.9%[46.1 µM],17.7,.,-15.9%,-6.3%
CN(C)c1cc[n+](CC(=O)Nc2ccc(OC(F)F)cc2)cc1,?,-16.0%[46.1 µM],-65.1*,-7.8%,-13.6%,-24.6%
O=C1CCN(CCc2ccccc2)CCN1[C@H](CO)Cc1ccccc1,.,.,-9.9,2.24µM*,i,-8.5%
CCOc1ccccc1NC(=O)Nc1nnc(N2CCCC(C)C2)s1 (stereo not given),5.8%[46.1 µM],16.2%[46.1 µM],8.9,.,-17.9%,-19.2%
CCN(CC)S(=O)(=O)c1cc(NC(=O)CSc2nc3c(cc2C#N)C(=O)CC(C)(C)C3)ccc1C,?,?,-85.4*,?,-26.9%,-14.8%
O=C(CN(C1CCCCC1)S(=O)(=O)c1ccc(F)cc1)NCC1CCCO1 (stereo not given),-11.2%[46.1 µM],?,0.0,?,?,11.2µM*
CCNC(=O)c1c(NC(=O)c2nc(SCC)ncc2Cl)sc2c1CCCC2,.,.,.,.,?,-25.1%
O=C(CNc1cccc(S(=O)(=O)N2CCCC2)c1)Nc1ccc(C(F)(F)F)cc1,?,?,-69.2*,10µM*,?,-28.9%
COc1ccc([C@@H]2[C@@H](C(=O)N3CCOCC3)CC(=O)N2C(=O)c2ccccc2)cc1,.,.,10.0,.,.,.
CC(C)(C)c1ccc(C(=O)N2CCN(Cc3cc(=O)n4nc(-c5ccccc5F)sc4n3)CC2)cc1,.,-1.8%[46.1 µM],4.4,.,-7.3%,0.4%
Cc1ccc(CN2CCCn3nc(C(=O)NCc4cc(C)ccc4C)cc3C2=O)cc1,.,?,-10.7,.,-19.9%,?
COc1ccc[n+](CC(=O)c2ccc(F)cc2)c1,.,.,.,.,-15.6%,-7.1%
COc1ccc(-c2cc(=O)oc3cc(OC(=O)C4CCCCC4)c(Cl)cc23)cc1,-12.3%,3.6%,-90.8*,-2.6%,.,.
Cc1[nH]nc2nc(SCC(=O)NCCC3=CCCCC3)n(-c3ccc(Br)cc3)c(=N)c12,.,.,-77.6*,?,.,.

# Source: PubChem
